Assay results from PubChem BioAssay AID1893 (NMMLSC, 2009).
Among all 5,900 compounds or so, about 120 (2%) were called active. No stated cut-off is given here; in the data, active means percent response mostly above about 71% (no sharp cut-off); inactive means mostly below about 38%. These entries were drawn from the full list.

Each compound was assayed on MEKK2 (MAP3K2) mutant PB1 domain binding MEK5, human (assay: mutant MEKK2 PB1-MEK5 binding signal retest – biochemical, single concentration, multiplex bead flow cytometry, confirmation (AID 1893;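 further: higher means compound restores mutant binding toward wildtype level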)). Conditions: Alexa488-MEK5 binding to MEKK2 mutant, at 10 µM, hits give high values.

Percent response, inactive:
Cn1c(C(=O)NCCCN2CCCCC2)cc2sccc21 10%, COc1ccc(CCn2c(NN=C3CCCC3)nc3c2c(=O)[nH]c(=O)n3C)cc1 3%, Cc1cc(Cl)ccc1OCc1nc(-c2ccncc2)no1 -15%, CCOC(=O)Cc1csc(NC(=O)CSc2nc(C)cc(=O)[nH]2)n1 -5%, CN(C)CC(O)COc1ccc(C(C)(C)c2ccc(OCC(O)CN(C)C)cc2)cc1 (configuration not stated) 48%, COc1cc(CC(=O)N/N=C/c2ccccc2)c([N+](=O)[O-])cc1OC 4%, CC(C)c1ccc(C(=O)NCCCc2ccccc2)cc1 -5%, O=C(c1ccco1)N1CCN(c2cccc(Cl)c2)CC1 0%, FC(F)(F)c1cccc(N/N=C/c2ccccc2)c1 28%, CC(C)(C)NC(=O)Cn1cnc([N+](=O)[O-])n1 -7%, O=C(NCCCN1CCN(c2ccc(F)cc2)CC1)Nc1ccc([N+](=O)[O-])cc1 26%, Cc1ccc2c(C)c(C(=O)N3CCN(c4ccncc4)CC3)oc2c1C 31%, CC1(C)Cc2cccc(OCC(=O)N3CCN(c4ccc([N+](=O)[O-])cc4)CC3)c2O1 1%, O=C(OCc1cc(Cl)ccc1OC(F)F)c1cccnc1 -8%, O=C(NCCCN1CCCCCC1)C1CC(=O)N(C2CCCC2)C1 (configuration not stated) -29%, COc1ccccc1N=C(C)C1=C(O)COC1=O 7%, O=C(NCCN1CCOCC1)[C@H](Cc1ccccc1)N1C(=O)c2ccccc2C1=O 2%, COc1cc2c(cc1OC)CN(C(=O)c1ccc(S(=O)(=O)N3CCCCCC3)cc1)CC2 -1%, O=C(Nc1ccn(Cc2ccccc2)n1)c1cccc(F)c1 -3%, CC(C)C(=O)N1c2ccccc2NC2=C(C(=O)CCC2)C1c1ccc(N(C)C)cc1 (configuration not stated) 10%, Clc1ccc(-c2nnc(SCc3nc4ccccc4s3)o2)cc1 -4%, COc1cc(Br)c(-c2sc(Nc3ccccc3)n[n+]2-c2ccccc2)cc1OC 14%, Cc1ccccc1CCN(CC(=O)NC1CCCCC1)C(=O)c1csnn1 -24%, COc1cccc(CNCCc2c[nH]c3ccccc23)c1OCc1ccccc1F 9%, CCOc1nnc(C)c2c(C)n(-c3cccc(Cl)c3)nc12 -10%, COc1cc(-c2nc(-c3ccncc3)no2)cc(OC)c1OC 6%, C=C(C)C1CC=C(C)/C(=N\NC(=O)CNc2ccccc2OC)C1 (configuration not stated) 10%, CCOC(=O)c1c(Cc2ccc(Cl)cc2)c[nH]c1C 0%, COc1ccccc1OCCNCC(O)COc1cccc2[nH]c3ccccc3c12 (configuration not stated) 34%, c1ccc2c(c1)C(=NC1CCCCC1)NC2=NC1CCCCC1 18%, Cc1cccc(CN2CCC(CNC(=O)Nc3ccc(F)c(Cl)c3)CC2)c1 8%, O=c1[nH]c(=S)[nH]c2[nH]c(=S)[nH]c12 -2%, O=C(O)CCCC(=O)Nc1ccc(Oc2cccc(C(F)(F)F)c2)nc1 4%, Cc1cccn2c(=O)c(/C=C3\SC(=S)N(CC(C)C)C3=O)c(NCCCOC(C)C)nc12 -25%, O=C(Nc1cccnc1)c1cc(Cl)ccc1Cl 3%, CCc1nnc(NC(=O)c2sc3nc(C)cc(COC)c3c2N)s1 7%, COc1ccc(CNC(=O)C2CCN(S(C)(=O)=O)CC2)cc1 4%, Cc1[nH]c2ccc(S(N)(=O)=O)cc2c1C -1%, CCN(CC)CCC(c1ccc2c(c1)OCO2)c1c(OC)cc(OC)c2c(-c3ccccc3)cc(=O)oc12 (configuration not stated) 28%, COC(=O)c1c(NC(=O)COc2ccc(Cl)cc2Cl)sc2c1CC(C)(C)NC2(C)C 36%, Cc1ccc(NC(=S)N(CCCN2CCCC2)Cc2cccn2Cc2ccc(Cl)cc2)cc1 13%, COc1cccc(OC)c1C(=O)Nc1ccc(Cc2ccncc2)cc1 -2%, Cc1ccc(CNC(=O)Cn2c(=O)c3sccc3n(Cc3cccc([N+](=O)[O-])c3)c2=O)cc1 2%, Cc1ccc(N2C(=O)CC(N3CCSCC3)C2=O)c(C)c1 (configuration not stated) 2%, COc1cc(C)nc(N2CCCC(C(=O)NCC(C)C)C2)n1 (configuration not stated) -2%, COc1cc(NC(=S)NCc2ccco2)c(OC)cc1Cl 3%, CC(C)CC(=O)N1CCN(Cc2ccccc2Br)CC1 3%, COC(=O)c1c(NC(=O)COC(=O)[C@@H](NS(=O)(=O)c2ccccc2)C(C)C)sc2c1CCC2 -1%, CN1C(=O)/C(=C\c2ccc(-c3ccccc3)o2)SC1=S -31%, COc1ccc(C(=O)C[n+]2ccc(C)cc2)cc1 6%, COc1cccc(/C(C)=N/Nc2ncc(Cl)cc2Cl)c1 -3%

Percent response, active:
CCCCCCCCCCOC(=O)Cn1c(COc2cccc(OC)c2)[n+](C)c2ccccc21 115%
